# In PubChem BioAssay (EPA / NIEHS):
# Activity calls are given as the source filed them. Rule for the calls: active = hit-call score of the fitted dose curve at least 0.9, where 1 is the maximum; inactive = score below 0.9.
# Assay: CCTE_Shafer_MEA_acute_firing_rate_mean: CCTE's Neural Acute Assay for Mean Firing Rate, Shafer Lab (AID 2284009)
# Procedure: CCTE_Shafer_MEA_acute assay is conducted using Axion Biosystems 48 well microelectrode array (MEA) plates and Maestro recording system. Each well of the MEA plate contains a grid of 16 microelectrodes embedded in the culture surface. Electrically active cells, such as neurons, can be cultured over the electrodes, and electrical activity in these cells can be recorded extracellularly. The spontaneous firing of neurons is captured from each electrode on a microsecond timescale providing both temporally and spatially precise data. […] The CCTE_Shafer_MEA_acute assay uses primary cultures of rat cortical neurons. As these cultures mature over time, neural networks develop functional activity and form cohesive networks in which electrical activity can be highly coordinated. Baseline 40-minute recordings are made on days post-plating 13 or 15, followed by a secondary 40-minute recording after chemical exposure.CCTE_Shafer_MEA_acute_firing_rate_mean is a component of the CCTE_Shafer_MEA_acute assay. It measures the frequency number of spikes (action potential firings) as the total number of spikes divided by the length of the recording in a microelectrode array (MEA) using Axion Biosystems Maestro 768 channel amplifier with the AxIS adaptive spike detector. The firing rate is divided by the number of electrodes to report a well-mean value. The recordings before and after chemical treatment are used to calculate a percent change in the mean firing rate in each well.Data from the assay component CCTE_Shafer_MEA_acute_firing_rate_mean was analyzed into 1 assay endpoint. This assay endpoint, CCTE_Shafer_MEA_acute_firing_rate_mean, was analyzed in the negative analysis fitting direction relative to DMSO as the negative control and baseline of activity. Using a type of functional reporter, gain or loss-of-signal activity can be used to understand electrical activity.
# Spontaneous activity in the cortical cultures was recorded using an Axion Biosystems Maestro 768 channel amplifier and Axion Integrated Studios (AxIS) v1.8 (or later) software. The amplifier recorded from all channels simultaneously (gain = 1200 x; sampling rate = 12.5 kHz/channel): raw signals were filtered with a Butterworth band-pass filter (300-5000 Hz), which filters out slower local field potentials leaving only fast potentials, i.e., "spikes", arising from extracellular currents associated with action potentials (Pine 2006; Wheeler and Nam 2011). On-line spike detection of filtered signals was conducted with the AxIS adaptive spike detector, using a threshold of 8x the root mean squared (rms) noise on each channel. Any electrodes with rms noise levels greater than 5 uV were grounded (e.g., no data were recorded). Once grounded, an electrode was grounded for the duration of the experiment. All recordings were conducted at 37 C. Wells were deemed usable if on the day of the exposure >/= 10 electrodes were active (defined as >/= 5 spikes/min). On DIV 13 or 15, a minimum of three wells from one cortical culture preparation were treated with each compound (0.03-40 uM). Prior to recording baseline activity, each mwMEA plate was placed in the Maestro at 37 C and allowed to sit for 20 min while firing rates stabilized. Baseline activity (40 min) was recorded before the addition of each compound. An additional 40 min of spontaneous activity was recorded in the presence of each compound. Changes in network parameters relative to baseline were assessed following compound treatment.
SMILES,AC50,outcome
Nc1ncn([C@@H]2O[C@H](CO)[C@@H](O)[C@H]2O)c(=O)n1,7.63 nM (active),–
CCCCC(CC)COCC1CO1 (stereo unspecified),–,inactive
CO[Si](OC)(OC)c1ccccc1,–,inactive
CCO[Si](C)(OCC)OCC,–,inactive
C=C[Si](OC(C)=O)(OC(C)=O)OC(C)=O,–,inactive
CCOC(=O)c1ccccc1C(=C1C=C(Br)C(=O)C(Br)=C1)c1cc(Br)c(O)c(Br)c1,–,inactive
O=C(c1ccc(O)cc1)c1ccc(O)cc1O,–,inactive
Nc1ccc(N)c(Cl)c1,–,inactive
O=C1CCCN1CCO,–,inactive
CCCCC(CC)COC(=O)c1ccccc1O (stereo unspecified),–,inactive
CN1C(=O)N(C)C(O)C1O (stereo unspecified),–,inactive
